PTK2B oligo ant = antagonists of Pyk2 self-association, primary screen, Q293 cells, FERM NanoBiT luminescence, HTS. z-score (the deposit names both 25 µM and 10 µM). AID 1347419, 2020. stronger effect = lower value. actives 0.83% (n = 99,000);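 active = Z-score of -3 or lower, scaled per plate to the spread of control and sample wells; inactive = z-score above -3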;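 note: negative z-score means lost luminescence so less FERM oligomerization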
CYP2C9 activ = human CYP2C9 activators, primary screen, biochemical, luminescence; Cytochrome P450 2C9 (Homo sapiens), P11712; activation factor at 5 µM; recombinant CYP2C9, luciferin-H conversion; stronger effect = higher value; factor 1 = untreated enzyme, 0 = blocked; actives 1.4% (n = 96,000);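 active = activation factor of 2 or more for CYP2C9 at a 5 µM dose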
Cav32 inh = Cav3.2 calcium influx blockers – cell-based, Fluo-4 calcium fluorescence, FDSS, MLSMR library, primary screen | Cav3.2-expressing cells; stronger effect = lower value | AID 449739, 2010 | B-score at 10 µM | actives 4% (n = 100,000);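 active = single-dose well whose peak fluorescence ratio is a statistical outlier from its plate by either plate-standardised score or position-corrected B-score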
CYP2C19 inh = blockers of cytochrome P450 2C19 activity – biochemical, luminescence, ADME assay, primary screen; CYP2C19 Supersomes, luciferin-H EGE luminescence, 30 min; inhibition, % at 5 µM; actives 21% (n = 96,000); AID 778, 2007;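 active = CYP2C19 inhibition above a set limit at 5 µM in the primary screen, cut at about 50% in these data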
CYP2C19 act = human CYP2C19 activators, primary screen, biochemical, luminescence. Cytochrome P450 2C19 (Homo sapiens), P33261. recombinant CYP2C19, luciferin-H EGE luminescence; stronger effect = higher value; 0 = fully inhibited enzyme, 1 = untreated enzyme. activation factor at 5 µM. 96,000 tested, under 10 active;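 active = activation factor of at least 2 at 5 µM in the primary screen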
CYP2C9 inhib = blockers of cytochrome P450 2C9 activity – biochemical, luminescence, ADME assay, primary screen; CYP2C9 Supersomes, luciferin-H conversion; AID 777, 2007; inhibition, % at 5 µM; P11712; actives 20% (n = 96,000);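 active = blocking of liver enzyme CYP2C9 beyond about 50% at 5 µM, limit read from the data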
Each line names hits and unclear results; the compound was inactive in the other large screens. In the library only some 27% were active in any assay of this set; here they are far more common.

Cn1cccc1/C=C1\CCC/C(=C\c2cccn2C)C1=O	Cav32 inh -13
Cn1c(=O)n(CCc2ccccc2)c(=O)c2c1nc1n2CCCN1CCc1ccccc1	CYP2C19 inh 92.2, CYP2C9 inhib 93.2 (no result: Cav32 inh)
COc1ccc(C)cc1NC(=O)CSc1nnc(COc2ccc(C)cc2)n1Cc1ccco1	none
Cc1cccc(-c2nc(CS(=O)CC(=O)NCCCSC3CCCCC3)c(C)o2)c1 (centres undefined)	Cav32 inh -7.13
COc1cccc(C(=O)Nc2ccc(NC(C)=O)cc2)c1	none
COC(C/C=C/[C@@H](O)[C@@H](C)OCc1ccccc1)OC	none (no result: PTK2B oligo ant, CYP2C9 activ, CYP2C19 inh, CYP2C19 act, CYP2C9 inhib)
O=C(CSc1nc2ccccc2o1)NCc1ccco1	CYP2C19 inh 72
Cc1onc(-c2ccccc2)c1C(=O)N1CCCc2ccccc21	CYP2C19 inh 69
CN(C)S(=O)(=O)N1CCN(C(=O)c2cccs2)CC1	CYP2C19 inh 76 (no result: Cav32 inh)
C[C@]12CC[C@H]3C(=CCc4cc(O)ccc43)[C@@H]1CCC2=O	none (no result: PTK2B oligo ant, CYP2C9 activ, CYP2C19 inh, CYP2C19 act, CYP2C9 inhib)
COC(=O)c1c(C(=O)OC)c(-c2cccc(C)c2)n2c1CS(=O)(=O)C2	none
CCC1CCc2c(sc3nc(SCC(=O)NCc4ccco4)n(-c4ccccc4)c(=O)c23)C1 (centres undefined)	none (no result: CYP2C9 activ, CYP2C19 inh, CYP2C19 act, CYP2C9 inhib)
CC1(C)CC(=O)C(C=Nc2ccc3[nH]ncc3c2)=C(O)C1	CYP2C19 inh 99.7
CCC(C)[C@H](NC(=O)NC1CCCc2ccccc21)C(=O)O (some centres undefined)	none
COC(=O)[C@@]1(Cc2ccc(OC)cc2)[C@H]2c3cc(C(=O)N4CCCC4)n(C[C@H](O)CO)c3C[C@H]2CN1C(=O)c1ccccc1	none (no result: PTK2B oligo ant, CYP2C9 activ, CYP2C19 inh, CYP2C19 act, CYP2C9 inhib)
Cc1ccnc(NC(=O)CCC(=O)N(CC(=O)NCc2ccccc2)c2ccc3c(c2)OCO3)c1	none (no result: CYP2C9 activ, CYP2C19 inh, CYP2C19 act, CYP2C9 inhib)
Cc1ccc(-c2csc(NC(=O)CSc3ncn(-c4ccccc4)n3)n2)cc1	CYP2C19 inh 63.5, CYP2C9 inhib 66.6
c1ccc(-n2nnnc2Sc2n[nH]c(-c3ccncc3)n2)cc1	CYP2C9 inhib 80.5
COC(=O)c1c(NS(=O)(=O)Cc2ccccc2)sc2c1CCCC2	CYP2C19 inh 92.8, CYP2C9 inhib 95.5
O=C(Nc1cccnc1)c1ccc(Cl)c(S(=O)(=O)N2CCCCCC2)c1	CYP2C19 inh 88, CYP2C9 inhib 85
COc1cccc(C2C(C(C)=O)=C(O)C(=O)N2Cc2ccco2)c1 (centres undefined)	none
Cc1ccc(S(=O)(=O)/N=C2\C(=O)c3ccccc3C([O-])=C2n2cc[n+](CCC(C)C)c2)cc1	CYP2C9 inhib 52.6
Cn1c(=O)[nH]c(=O)c2c1ncn2CCCc1ccccc1	none (no result: CYP2C9 activ, Cav32 inh, CYP2C19 inh, CYP2C19 act, CYP2C9 inhib)
CCCCCOc1ccc(CSC(=N)N)cc1[N+](=O)[O-]	none
COCc1cc(C)nc(SCC(=O)N2CCC(C)CC2)c1C#N	none
Cc1nn(C)c(C)c1NC(=O)c1ccc(S(=O)(=O)N(C)C)cc1	none
COc1ccc(-c2nc(CSCC(=O)NC3CCCc4ccccc43)c(C)o2)cc1OC (centres undefined)	CYP2C19 inh 60.6, CYP2C9 inhib 66.1
CC(=O)c1cccc(NC(=O)C2CCN(S(=O)(=O)c3ccc(F)cc3)CC2)c1	CYP2C19 inh 53, CYP2C9 inhib 63
Cc1ccc(-c2nnc(SCC#CCOC(=O)c3ccco3)o2)cc1	CYP2C19 inh 89, CYP2C9 inhib 89
CCOc1ccc(NC(=O)COC(=O)Cc2ccc(S(=O)(=O)N3CCOCC3)s2)cc1	none
O=C1NCCc2cc3c(cc21)OCO3	none (no result: CYP2C9 activ, CYP2C19 inh, CYP2C19 act, CYP2C9 inhib)
N#CC(C(=O)NCCc1ccccc1)c1nc2ccccc2nc1N1CCOCC1 (centres undefined)	none
Cc1ccc(S(=O)(=O)CC(=O)Nc2nc(-c3ccccc3)cs2)cc1	Cav32 inh -7.22, CYP2C19 inh 85.0, CYP2C9 inhib 97.4
CC(=O)Cc1nsc(NC(=O)c2ccc(COc3ccccc3)o2)n1	CYP2C9 inhib 57
O=C(Nc1ccncc1)C1CCCN(S(=O)(=O)c2cccc3cccnc23)C1 (centres undefined)	CYP2C19 inh 99, CYP2C9 inhib 94 (no result: PTK2B oligo ant)
Cc1nnc(SCC(=O)NCc2ccco2)n1-c1ccccc1	none
CN(C)C(=O)c1ccccc1Sc1cc(Cl)ccc1Cl	CYP2C19 inh 75 (no result: Cav32 inh)
COc1cccc(C(=O)Nc2ccc(-c3nnc(-c4ccco4)o3)cc2)c1	CYP2C19 inh 65
FC(F)(F)c1cccc(N2CCN(c3nnnn3-c3ccccc3)CC2)c1	CYP2C19 inh 98, CYP2C9 inhib 100
CC(=O)c1cccc(NS(=O)(=O)c2ccc(N/C=C\C(=O)c3ccc(C)cc3)cc2)c1	CYP2C9 inhib 65
Cc1c(C(=O)N2CCCC2)sc(NC(=O)c2cccc(Cl)c2)c1C#N	none
COC(=O)C1=C(C)N=C2SC(C)C(=O)N2C1c1cccs1 (centres undefined)	none
CCN(CC)C(=O)CSc1nc2ccccc2c(=O)n1OC(C)C	CYP2C9 inhib 57.8
CSc1cccc(NC(=O)C2CCN(S(C)(=O)=O)CC2)c1	none
COc1ccccc1-c1nnc(SCC(=O)NCc2c(C)c(Cl)cc(C(C)C)c2O)o1	CYP2C9 activ 3 (no result: Cav32 inh)
CCN(C(=O)c1cnc(N2CCN(c3ncccn3)CC2)c2ccccc12)c1cccc(Cl)c1	PTK2B oligo ant -3.3, Cav32 inh -6.6, CYP2C19 inh 97, CYP2C9 inhib 85
COCCN1C(=O)C(CC(=O)Nc2ccc(C(C)=O)cc2)SC1=Nc1ccccc1 (centres undefined)	CYP2C19 inh 54, CYP2C9 inhib 72 (no result: Cav32 inh)
CCOc1ccccc1N(CC(=O)Nc1ccc2c(c1)OCO2)S(C)(=O)=O	none
Cc1c(NC(=O)c2ccccc2NS(=O)(=O)c2ccc(F)cc2)c(=O)n(-c2ccccc2)n1C	CYP2C9 inhib 51.6
COc1ccccc1C(=O)O/N=C(/C)c1ccc(N2C(=O)C3CCCCC3C2=O)cc1 (centres undefined)	CYP2C9 activ 3.3, CYP2C19 inh 54
CCSc1nnc(NC(=O)CSc2nc3c(cc2C#N)CCCC3)s1	PTK2B oligo ant -3.18, CYP2C9 inhib 51.2
Cc1ccc2c(c1)N(CCC(=O)NCC1COc3ccccc3O1)C(=O)CO2 (centres undefined)	CYP2C19 inh 76
CCc1c(C)sc(NC(=O)OC)c1C(=O)N1CCCCC1	CYP2C19 inh 52 (no result: Cav32 inh)
CC(C)CSc1nc2c(=O)[nH][nH]c(=O)c2n1Cc1ccccc1	none (no result: CYP2C9 activ, CYP2C19 inh, CYP2C19 act, CYP2C9 inhib)
O=C(CN1CCCCCC1)NCCc1ccc(F)cc1	CYP2C19 inh 66

Compound activity deposited in PubChem by several laboratories.
